Source: PubChem (several laboratories)
Hits are enriched below; roughly 2.9% of the tested compounds scored in any of these assays.
ERa coact inh: blocks coactivator binding to human estrogen receptor alpha; TR-FRET ER-alpha LBD / SRC-1 peptide, estradiol-bound; P03372; 86,000 tested, 1.7% active; inhibition, % at 25.6 µM; in the data active = inhibition above about 50%;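 also: 0% = receptor plus peptide control and 100% = peptide only without receptor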
ERa coact pot: ER-alpha (human) coactivator binding potentiation | AID 639 | 86,000 tested, 1.3% active | coactivator binding (% of control), % at 25.6 µM | TR-FRET ERalpha-LBD/SRC-Cy5 coactivator binding, 2 h; 100 = basal binding, no effect | P03372; in the data active = activity above about 200%;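 also: binding measured in presence of low estradiol as agonist stimulus; 0% = peptide alone without receptor and 100% = receptor with peptide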
Candida biofilm: kills Candida albicans biofilms; 85,000 tested, 0.14% active; inhibition, % at 6 µM; C. albicans biofilm + clotrimazole, Alamar Blue;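 active = inhibition above 20%; inactive = inhibition below 20%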;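 also: preformed 24 hr biofilms exposed to compound for 48 hr; 0% = biofilm without compound and 100% = blank killed by clotrimazole plus chlorhexidine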
Smad3 FoxH1 inh: Smad3 (human) transcription factor binding inhibition. AID 630. inhibition, % at 25 µM. TR-FRET Smad3/Dy647-FoxH1 peptide binding, europium anti-His. P84022. 88,000 tested, 0.29% active;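 active = compounds that reduce the energy-transfer binding signal between the protein and its labelled peptide by more than half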;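 also: 0% = Smad3 plus labelled peptide maximal FRET and 100% = peptide-only background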
Target sequence (P84022 whole entry, looked up): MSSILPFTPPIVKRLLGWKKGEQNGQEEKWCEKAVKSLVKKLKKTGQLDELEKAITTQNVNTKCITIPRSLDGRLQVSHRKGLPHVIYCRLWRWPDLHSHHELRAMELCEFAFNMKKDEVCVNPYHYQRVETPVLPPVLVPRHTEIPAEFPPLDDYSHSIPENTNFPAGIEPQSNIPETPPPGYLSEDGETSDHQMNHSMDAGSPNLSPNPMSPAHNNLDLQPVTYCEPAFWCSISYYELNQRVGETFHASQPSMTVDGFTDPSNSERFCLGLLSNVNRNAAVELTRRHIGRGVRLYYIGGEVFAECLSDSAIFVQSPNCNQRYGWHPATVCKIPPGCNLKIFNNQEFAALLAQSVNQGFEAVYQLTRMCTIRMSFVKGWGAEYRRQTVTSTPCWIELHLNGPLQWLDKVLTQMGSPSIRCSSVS
HePTP inhibitor: blocks human HePTP tyrosine phosphatase; inhibition, % at 20 µM; recombinant HePTP phosphatase activity, OD absorbance; 110,000 tested, 0.64% active; P35236; in the data active = inhibition above about 50%;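 also: plate controls were vehicle for no effect and reference inhibitor for full effect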
ERb SRC1 inh: ER-beta (human) coactivator binding inhibition. TR-FRET ER-beta LBD / SRC1-Cy5 peptide binding; receptor agonist-loaded with 1 µM estradiol. 86,000 tested, 1.3% active. inhibition, % at 25.6 µM. AID 633;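 active = compounds whose percent inhibition of the receptor-coactivator binding signal exceeds about 50% in the single-dose screen, limit read from the data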;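 also: 0% = receptor plus peptide wells without compound and 100% = peptide-only wells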
* marks the source's active call; other numbers are inactive results; . = no result given; [ ] = remark or other dose.

SMILES	ERa coact inh	ERa coact pot	Candida biofilm	Smad3 FoxH1 inh	HePTP inhibitor	ERb SRC1 inh
CCOC(=O)CNC(=O)C(Cc1ccccc1)NS(=O)(=O)c1ccc2c(c1)CCC(=O)N2 (stereo not drawn)	-3	101	.	5	0	86*
CCc1ccc2[nH]c(=O)c(CN(Cc3ccc4c(c3)OCO4)C(=O)c3ccco3)cc2c1	74*	74	4	-3	10	41
CC1(C)CC(=O)C=C(Nc2nc(-c3ccccc3)cs2)C1	.	.	.	.	48	.
FC(F)(F)c1ccc2nnc(-c3cccc(OCc4ccccc4)c3)n2c1	.	.	.	.	101*	.
CC1CCN(S(=O)(=O)c2ccc(NC(=O)Cc3ccccc3)cc2)CC1	6	118	0	14	.	-2
COc1ccccc1NC(=O)C1=C(C)NC(=S)NC1c1ccccc1F (stereo not drawn)	.	.	.	.	-10	.
Cc1ccc(C(=O)N(C(=O)c2ccc(C)c(C)c2)c2ccccn2)cc1C	.	.	.	.	2	.
O=C(Oc1cccc(-n2cnnn2)c1)c1sc2ccccc2c1Cl	19	246*	4	-3	5	7
CCOC(=O)c1sc(NC(=O)c2ccc3ncsc3c2)nc1C	23	473*	5	22	3	29
CCN(/C=N/c1sc2c(c1C#N)CCCC2)CC	.	.	.	.	-20	.
CCOC(=O)C1=C(C)N=c2s/c(=C\c3cc(OC)ccc3OC)c(=O)n2C1c1ccccc1Cl (stereo not drawn)	.	.	.	.	4	.
Cc1cccc(C(=O)Nc2cccc(C(=O)N3CCOCC3)c2)c1	7	239*	3	7	.	3
COc1ccc(-c2coc3c(CN4CCCCC4)c(O)c(CN4CCCCC4)c(O)c3c2=O)cc1	67*[fluorescence artefact?]	79	9	4	8	35
CCOc1cc(C2c3c(oc4cc(C)c(Cl)cc4c3=O)C(=O)N2Cc2ccco2)ccc1O (stereo not drawn)	84*[fluorescence artefact?]	106	1	1	8	46
COC(=O)c1c(C)[nH]c(C(=O)COC(=O)Cc2ccc3c(c2)OCCO3)c1C	-1	260*[fluorescence artefact?]	11	0	10	0
COCCCNS(=O)(=O)c1ccccc1	0	110	5	3	3	-8
COc1ccc2nc(NC(=O)c3cnccn3)sc2c1	75*[fluorescence artefact?]	46	8	10	9	50
O=C(NCCCN1CCCCCC1)C1CC(=O)N(CCc2ccccc2)C1 (stereo not drawn)	3	966*[fluorescence artefact?]	4	60*	7	22
COc1ccc(C)cc1NC(=O)c1cc2cc3ccc(C)cc3nc2o1	40	209*	7	-2	5	-20
Cc1ccc(-n2c(=O)c(C#N)cc3c(=O)n4cccc(C)c4nc32)cc1	62*	140	1	15	.	52*
CCCOC(=O)c1c(-c2ccc(OCC)cc2)csc1N	.	.	.	.	-10	.
CC(=O)Nc1cc(C(C)C)c(O)c(C(C)C)c1	-13	88	5	-12	.	5
FC(F)(F)c1ccc2nnc(-c3cc(Br)ccc3OCc3ccccc3)n2c1	.	.	.	.	55*	.
N#Cc1nc(-c2ccc(OCc3ccccc3)cc2)oc1NCc1cccnc1	4	92	6	2	10	-6
O=C1NC(=Nc2cccc(Cl)c2Cl)S/C1=C\c1ccc([N+](=O)[O-])cc1	.	.	.	.	15	.
SMILES	ERa coact inh	ERa coact pot	Candida biofilm	Smad3 FoxH1 inh	HePTP inhibitor	ERb SRC1 inh
Cc1[nH]n(-c2ccccc2)c(=O)c1Sc1ccc(Cl)cc1	39	72	3	-12	.	81*
Cc1cc2c(C)c(C)c(=O)[nH]c2cc1N	69*[fluorescence artefact?]	16	11	0	.	44
COCCNS(=O)(=O)c1ccc2c(c1)C(=O)c1cc(S(=O)(=O)NCCOC)ccc1-2	-1	78	0	-10	0	55*[fluorescence artefact?]
Cc1ccc(-c2cc(C(=O)NCCCn3ccnc3)c3cc(Br)ccc3n2)o1	88*[fluorescence artefact?]	69	1	12	8	49
CCOC(=O)c1nn(-c2ccc(Cl)cc2)c2nc(CC)c(C#N)c(=O)n12	12	202*	9	25	.	3
Nn1nnnc1Nc1cccc2ccccc12	.	.	.	.	1	.
COc1ccc(C2SCC(C(=O)NCc3ccc(F)cc3)N2C(C)=O)cc1 (stereo not drawn)	-7	513*[fluorescence artefact?]	4	-5	.	7
O=C(/C=C/c1ccc(-c2ccccc2[N+](=O)[O-])o1)Nc1ccc(NC(=O)c2ccco2)cc1	.	.	.	.	-12	.
CCOC(=O)C1=C(O)/C(=C/c2ccc([N+](=O)[O-])cc2)SC1=Nc1cccc(Cl)c1	.	.	.	.	6	.
Cc1nnc(SCC(=O)N2CC(=O)Nc3ccccc32)n1-c1ccccc1	-3	116	1	8	5	1
N#Cc1cc2c(nc1SCc1cccnc1)CCCCC2	-12	100	-1	5	2	-24
CCOc1c(Cl)cc(CNCC(C)C)cc1OC	-8	109	59*	11	.	-11
O=C(COc1ccccc1Cl)NNC(=O)c1cc2ccccc2cc1O	.	.	.	.	8	.
CC1=C(C(=O)OCCOc2ccccc2)C(c2ccc(C(C)C)cc2)C2=C(CCCC2=O)N1 (stereo not drawn)	.	.	.	.	9	.
Cn1c(-c2sc3cc(C(F)(F)F)cnc3c2-c2cccnc2)n[nH]c1=S	-8	108	-1	6	.	-2
O=S(=O)(NCc1ccc2c(c1)OCO2)c1ccc(Br)cc1Br	.	.	.	.	-6	.
CC1CCN(S(=O)(=O)c2ccc(NC(=O)Cn3nnc(-c4ccccc4F)n3)cc2)CC1	86*[fluorescence artefact?]	102	9	-6	-11	62*[fluorescence artefact?]
CCN(c1ccccc1)c1nc2nonc2nc1N(C)C	.	.	.	.	-6	.
COc1cccc(OC)c1C(=O)N(C)CC(OC)OC	.	.	.	.	-11	.
O=[N+]([O-])c1ccc(C2Nc3c(cccc3[N+](=O)[O-])C3C=CCC32)cc1 (stereo not drawn)	.	.	.	.	7	.
COc1ccccc1/C=N/Nc1nc(-c2ccccc2)nc(C)c1C	.	.	.	.	5	.
O=C(N/C=N/OCc1ccc(Cl)cc1Cl)NOCc1c(Cl)cccc1Cl	26	213*	11	-1	.	30
O=C(COC(=O)C1CCN(S(=O)(=O)c2cc([N+](=O)[O-])ccc2Cl)CC1)Nc1ncc(Cl)cc1Cl	78*[fluorescence artefact?]	18	9	27	.	80*[fluorescence artefact?]
O=C(CSc1nc2c(c(=O)n1-c1ccc(Br)cc1)SCC2)Nc1nccs1	59*	152	3	-8	1	25
CCn1c(COc2ccc(C)cc2)nnc1SCc1nc2ccccc2[nH]1	1	86	3	-16	.	-15
SMILES	ERa coact inh	ERa coact pot	Candida biofilm	Smad3 FoxH1 inh	HePTP inhibitor	ERb SRC1 inh
O=C(Nc1ccccc1)c1ccc2nc(-c3ccco3)c(-c3ccco3)nc2c1	90*[fluorescence artefact?]	35	0	4	17	88*[fluorescence artefact?]
O=C(NCCCN1CCCCCC1)c1ccc(CS(=O)(=O)Cc2ccccc2F)o1	30	636*[fluorescence artefact?]	-1	69*	5	40
CC(C)(C)NC(=O)c1cccc(NC(=O)c2ccc(NC(=O)c3ccco3)cc2)c1	11	95	6	8	6	6
N#C/C(=N\Nc1ccccc1F)C(=N)N1CCCCC1	-5	128	-4	-1	.	60*[fluorescence artefact?]
O=C(CCC(=O)c1ccc[nH]1)c1ccc(Cl)cc1	40	79	7	8	10	32
O=c1c2c3c(sc2n(CCN2CCCC2)c(=O)n1Cc1ccco1)CCCCC3	-2	115	9	0	2	-12
CCOC(=O)C1=C(O)/C(=C/c2ccc(C)cc2)SC1=Nc1ccc(C)cc1	.	.	.	.	54*	.
